Records with an inconclusive call do not appear. Active and inactive are the calls of the source. Unless noted, calls follow the shape of the dose curve; as a rule, active = well fitted curve in the direction sought with a large enough effect in the repeat runs; inconclusive = weak or mixed curves; inactive = no such curve, though single readings can be large; an effect the other way counts as inactive or inconclusive.
Tests used:
[1] = qHTS assay to identify small molecule antagonists of the sonic hedgehog signaling (Shh) pathway (AID 1259369; calls by dose curve; also: nearly all actives have a fitted effect of over 45% in size; also: potency is read from the fitted curve at half-maximal effect)
In short: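 Read-out is luminescence from a firefly luciferase gene controlled by the Gli1 response element, in 3T3Gli1-Luc cells pre-incubated 4hr then exposed to compounds and conditioned medium for 24hr.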

[2] = biological target: Estrogen receptor beta (Homo sapiens) (UniProt Q92731); test: qHTS assay to identify small molecule agonists of the estrogen receptor beta (ER-beta) signaling pathway (AID 1259377; active = well fitted activation curve with a large enough effect in the signal ratio in the repeat runs, not every such curve was filed as active; the % refers to the signal ratio)
Chain of Estrogen receptor beta (Homo sapiens) (Q92731 whole entry, looked up): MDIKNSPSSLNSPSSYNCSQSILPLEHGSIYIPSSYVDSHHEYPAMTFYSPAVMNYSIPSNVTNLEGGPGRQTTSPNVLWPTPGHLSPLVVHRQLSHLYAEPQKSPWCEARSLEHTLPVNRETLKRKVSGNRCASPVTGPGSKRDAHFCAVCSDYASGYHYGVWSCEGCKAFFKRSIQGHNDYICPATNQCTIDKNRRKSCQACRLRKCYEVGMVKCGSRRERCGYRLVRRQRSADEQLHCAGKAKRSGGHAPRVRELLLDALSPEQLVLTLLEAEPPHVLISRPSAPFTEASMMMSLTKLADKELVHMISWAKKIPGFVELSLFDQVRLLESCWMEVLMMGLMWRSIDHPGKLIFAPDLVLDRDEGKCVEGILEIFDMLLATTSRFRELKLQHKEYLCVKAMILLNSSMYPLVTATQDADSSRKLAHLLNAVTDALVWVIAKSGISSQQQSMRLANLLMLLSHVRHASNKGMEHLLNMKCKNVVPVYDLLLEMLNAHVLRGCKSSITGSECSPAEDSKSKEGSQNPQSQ
In short: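 Measured by fluorescence intensity from a B/G FRET beta-lactamase substrate (2 h, room temperature) in ER-beta-UAS-bla HEK293T cells treated with DMSO-dissolved compounds for 16 hr at 37C and 5% CO2.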

[3] = qHTS assay to identify small molecule agonists of the androgen receptor (AR) signaling pathway in the presence of an antagonist - cell viability counter screen (AID 1259379);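 also: MDA-kb2 human breast cancer cells carrying an MMTV luciferase reporter; series mostly up to about 92 µM; nearly all actives have a fitted effect of over 25% in size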
In short: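 Each compound was tested at 15 concentrations on MDA-kb2 cells in the presence of 3.0uM nilutamide. Viability was measured by CellTiter-Fluor fluorescence after a 16 hr incubation at 37C in a CO2-free atmosphere.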

[4] = qHTS assay to identify small molecule agonists of the estrogen receptor beta (ER-beta) signaling pathway - cell viability counter screen (AID 1259380); also: nearly all actives have a fitted effect of over 30% in size
In short: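 Compounds dissolved in DMSO were pin-transferred onto ER-beta-UAS-bla HEK293T cells that had settled 6 hr, and exposure ran 16 hr at 37C. Following the reporter read, CellTiter-Glo luminescence after 30 min at room temperature indicated cytotoxicity.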

[5] = qHTS assay to identify small molecule antagonists of the estrogen receptor beta (ER-beta) signaling pathway - cell viability counter screen (AID 1259382);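 also: HEK293T cells carrying ER-beta-UAS-bla reporter stimulated with estradiol; series mostly up to about 92 µM; nearly all actives have a fitted effect of over 55% in size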
In short: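 CellTiter-Glo ATP luminescence measured after the LiveBLAzer read in the same wells; ER-beta-UAS-bla HEK293T cells, 16 hr compound treatment with 1nM 17-beta-estradiol agonist at 37C, 5% CO2.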

[6] = qHTS assay to identify small molecule agonists of the estrogen receptor alpha (ER-alpha) signaling pathway in the presence of an antagonist - cell viability counter screen (AID 1259386);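 also: series mostly up to about 92 µM; cells exposed to compounds for 22 h at 37 °C before the viability read; nearly all actives have a fitted effect of over 30% in size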
In short: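 Using estrogen-depleted VM7Luc4E2 cells, the 15-concentration compound series was applied together with 10.0nM ICI-182,780 and incubated 22hr at 37C/5% CO2. Cell viability was then scored by CellTiter-Fluor.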

[7] = biological target: Progesterone receptor (Homo sapiens) (UniProt P06401); test: qHTS assay to identify small molecule agonists of the progesterone receptor (PR) signaling pathway (AID 1346784; calls by dose curve; also: nearly all actives have a fitted effect of over 30% in size)
Chain of Progesterone receptor (Homo sapiens) (P06401 whole entry, looked up): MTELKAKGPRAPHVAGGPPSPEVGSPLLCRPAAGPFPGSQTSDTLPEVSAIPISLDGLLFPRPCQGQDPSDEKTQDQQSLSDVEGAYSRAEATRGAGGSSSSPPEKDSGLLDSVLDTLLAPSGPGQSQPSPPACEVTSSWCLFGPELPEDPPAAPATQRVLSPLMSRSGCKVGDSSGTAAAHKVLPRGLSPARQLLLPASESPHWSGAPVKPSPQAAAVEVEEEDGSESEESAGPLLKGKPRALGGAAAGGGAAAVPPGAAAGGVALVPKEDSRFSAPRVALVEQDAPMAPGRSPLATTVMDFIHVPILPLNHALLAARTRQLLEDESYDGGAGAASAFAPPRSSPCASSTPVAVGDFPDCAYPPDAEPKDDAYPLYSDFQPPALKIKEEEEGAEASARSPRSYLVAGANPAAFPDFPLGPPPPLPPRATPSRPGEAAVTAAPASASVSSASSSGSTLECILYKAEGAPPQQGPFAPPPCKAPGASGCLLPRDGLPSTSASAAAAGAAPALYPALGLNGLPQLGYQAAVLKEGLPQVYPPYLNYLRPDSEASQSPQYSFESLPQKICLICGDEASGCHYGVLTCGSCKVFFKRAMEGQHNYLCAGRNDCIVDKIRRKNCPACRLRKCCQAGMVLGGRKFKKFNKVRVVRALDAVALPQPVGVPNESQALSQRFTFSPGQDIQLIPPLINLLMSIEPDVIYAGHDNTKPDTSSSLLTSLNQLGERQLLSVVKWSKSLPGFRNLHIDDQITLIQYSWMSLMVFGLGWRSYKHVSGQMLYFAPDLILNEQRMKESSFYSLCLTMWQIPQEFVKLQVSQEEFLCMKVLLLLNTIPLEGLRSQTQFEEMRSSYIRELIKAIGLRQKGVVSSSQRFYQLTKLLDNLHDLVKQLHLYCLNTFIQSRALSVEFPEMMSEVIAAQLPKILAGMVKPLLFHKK
In short: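 The screen uses PR-UAS-bla HEK 293T cells in charcoal-stripped serum (2%). Compounds are applied for 16 hr at 37C after a 6 hr pre-incubation, and reporter activity is detected with a FRET beta-lactamase substrate after 2 hr at room temperature.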

[8] = qHTS assay to identify small molecule antagonists of the progesterone receptor (PR) signaling pathway - cell viability counter screen (AID 1346798); also: series mostly up to about 92 µM; nearly all actives have a fitted effect of over 50% in size
In short: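 Viability was determined by ATP-based luminescence (CellTiter-Glo) in PR-UAS-bla HEK293T cells cultured in 2% charcoal-stripped serum and incubated 16 hr with compounds under R5020 stimulation.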

[9] = qHTS assay to identify small molecule agonists of the progesterone receptor (PR) signaling pathway - cell viability counter screen (AID 1346799; calls by dose curve; also: nearly all actives have a fitted effect of over 45% in size)
In short: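 Viability was scored by ATP luminescence (CellTiter-Glo, 30 min, room temperature) in the same wells used for the reporter readout, after 16 hr compound exposure of PR-UAS-bla HEK293T cells.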

[10] = qHTS assay to identify small molecule antagonists of the TGF-beta/Smad signaling pathway - cell viability counter screen (AID 1346824); also: nearly all actives have a fitted effect of over 50% in size
In short: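 SBE-bla HEK 293T cells were plated overnight at 37 C, then given compounds in DMSO plus TGF-beta1 (added as 0.25 ng/mL solution) for 5 hr. After the bla read, CellTiter-Glo was added to the same wells and luminescence read after 30 min at room temperature.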

[11] = qHTS assay to identify small molecule agonists of the TGF-beta/Smad signaling pathway - cell viability counter screen (AID 1346829); also: top concentration of the series differs between compounds; nearly all actives have a fitted effect of over 45% in size
In short: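 In parallel with the Smad reporter read, viability of HEK 293T cells stably carrying SBE-bla is quantified by ATP luminescence following 5 hr compound treatment.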

[12] = qHTS assay to identify small molecule agonists of the TGF-beta/Smad signaling pathway (AID 1346859; active = well fitted activation curve with a large enough effect in the signal ratio in the repeat runs, not every such curve was filed as active; the % refers to the signal ratio; also: series mostly up to about 77 µM)
In short: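 Dual-wavelength fluorescence (460/530 nm emission) quantified beta-lactamase expression under the Smad binding element in HEK 293T cells following 5 hr compound treatment at 37 C.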

[13] = biological target: Thyrotropin-releasing hormone receptor (Homo sapiens) (UniProt P34981); test: qHTS assay to identify small molecule agonists of the thyrotropin-releasing hormone receptor (TRHR) signaling pathway (AID 1346891; calls by dose curve;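 also: HEK293 cells expressing TRHR with calcium dye readout; series mostly up to about 58 µM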)
Chain of Thyrotropin-releasing hormone receptor (Homo sapiens) (P34981 whole entry, looked up): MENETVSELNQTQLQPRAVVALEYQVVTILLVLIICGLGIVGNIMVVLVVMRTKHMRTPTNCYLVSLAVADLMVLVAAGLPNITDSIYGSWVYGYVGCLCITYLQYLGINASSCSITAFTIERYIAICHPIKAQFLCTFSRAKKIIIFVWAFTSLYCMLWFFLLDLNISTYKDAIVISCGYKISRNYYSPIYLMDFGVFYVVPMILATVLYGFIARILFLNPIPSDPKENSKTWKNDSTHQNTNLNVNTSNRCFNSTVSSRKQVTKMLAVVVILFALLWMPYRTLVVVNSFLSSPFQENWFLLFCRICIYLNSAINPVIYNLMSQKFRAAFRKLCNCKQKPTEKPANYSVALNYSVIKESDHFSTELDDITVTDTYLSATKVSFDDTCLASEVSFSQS
In short: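 Kinetic fluorescence (3 min, 1 s intervals) reported intracellular calcium after compound transfer onto TRHR-Hek293 cells pre-loaded with dye for 2 h at 37 °C.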

[14] = Human pregnane X receptor (PXR) small molecule agonists, qHTS cell viability counter screen (AID 1346977); also: nearly all actives have a fitted effect of over 50% in size
In short: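 HepG2 cells stably carrying the PXR-Luc reporter are cultured with 5% charcoal-stripped FBS and treated with compounds for 24hr. CellTiter-Fluor is added at 23hr and fluorescence is read after 1hr.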

[15] = qHTS assay to identify small molecule agonists or antagonists of the thyroid stimulating hormone receptor (TSHR) signaling pathway - wild type cell line counter screen (AID 1259384; calls by dose curve)
In short: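 Wild-type HEK293 cells were plated 18 h at 37 C/5% CO2, pin-dosed with compound plus Ro20-1724 medium, held 30 min at room temperature, then given cAMP-d2 and anti-cAMP-cryptate; fluorescence was read after 1 h. Fifteen concentrations, triplicate.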

[16] = biological target: Thyrotropin receptor (Homo sapiens) (UniProt P16473); test: qHTS assay to identify small molecule antagonists of the thyroid stimulating hormone receptor (TSHR) signaling pathway (AID 1259385; calls by dose curve; also: nearly all actives have a fitted effect of over 20% in size)
Chain of Thyrotropin receptor (Homo sapiens) (P16473 whole entry, looked up): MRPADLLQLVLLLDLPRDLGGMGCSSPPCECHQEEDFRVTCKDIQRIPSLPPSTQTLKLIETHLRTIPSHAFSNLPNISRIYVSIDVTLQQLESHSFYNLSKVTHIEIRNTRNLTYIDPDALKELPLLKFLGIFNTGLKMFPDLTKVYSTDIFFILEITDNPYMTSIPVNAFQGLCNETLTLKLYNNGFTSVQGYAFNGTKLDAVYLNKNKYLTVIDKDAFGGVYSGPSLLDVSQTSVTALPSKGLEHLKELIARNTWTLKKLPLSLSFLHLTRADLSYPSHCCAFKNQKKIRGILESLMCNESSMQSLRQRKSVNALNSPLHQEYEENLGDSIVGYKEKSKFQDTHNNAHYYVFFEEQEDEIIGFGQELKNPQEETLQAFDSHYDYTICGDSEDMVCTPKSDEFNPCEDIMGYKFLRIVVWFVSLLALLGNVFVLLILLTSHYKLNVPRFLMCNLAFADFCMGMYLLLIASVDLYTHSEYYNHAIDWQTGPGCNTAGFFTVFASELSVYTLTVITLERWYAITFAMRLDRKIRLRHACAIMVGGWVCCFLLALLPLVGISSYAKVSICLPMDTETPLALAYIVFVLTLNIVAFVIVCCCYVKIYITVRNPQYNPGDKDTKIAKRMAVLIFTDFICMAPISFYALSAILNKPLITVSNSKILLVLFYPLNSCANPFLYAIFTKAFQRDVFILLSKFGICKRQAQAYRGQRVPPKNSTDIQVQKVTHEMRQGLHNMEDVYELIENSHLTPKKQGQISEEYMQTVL
In short: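 TSHR-HEK293 cells were plated and held 18 h at 37C/5% CO2, then given compound plus Ro20-1724 and stimulated with TSH at 1.5 ng/mL final. After 30 min at room temperature, cAMP was detected with cAMP-d2/anti-cAMP-cryptate (1 h) by fluorescence.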

[17] = biological target: Progesterone receptor (Homo sapiens) (UniProt P06401); test: qHTS assay to identify small molecule antagonists of the progesterone receptor (PR) signaling pathway (AID 1346795; active = well fitted inhibition curve with a large enough effect in the signal ratio in the repeat runs, not every such curve was filed as active; the % refers to the signal ratio)
In short: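 After 6 hr plating at 37C in 2% stripped-serum medium, PR-UAS-bla HEK293T cells got compounds, then 1 nM R5020. Sixteen hours later, LiveBLAzer substrate was applied for 2 hr at room temperature and fluorescence was recorded.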

[18] = biological target: Thyrotropin-releasing hormone receptor (Homo sapiens) (UniProt P34981); test: qHTS assay to identify small molecule antagonists of the thyrotropin-releasing hormone receptor (TRHR) signaling pathway (AID 1346877; active = well fitted inhibition curve with a large enough effect in the repeat runs, not every such curve was filed as active; also: series mostly up to about 51 µM)
In short: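 Calcium signal in dye-loaded TRHR/HEK293 cells; compounds added 5 min before TRH (1 nM final); fluorescence monitored 3 min at 1 s steps.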

[19] = biological target: Estrogen receptor (Homo sapiens) (UniProt P03372); test: qHTS assay to identify small molecule agonists of the estrogen receptor alpha (ER-alpha) signaling pathway in the presence of an antagonist (AID 1259383; calls by dose curve; also: top concentration of the series differs between compounds; nearly all actives have a fitted effect of over 15% in size)
Chain of Estrogen receptor (Homo sapiens) (P03372 whole entry, looked up): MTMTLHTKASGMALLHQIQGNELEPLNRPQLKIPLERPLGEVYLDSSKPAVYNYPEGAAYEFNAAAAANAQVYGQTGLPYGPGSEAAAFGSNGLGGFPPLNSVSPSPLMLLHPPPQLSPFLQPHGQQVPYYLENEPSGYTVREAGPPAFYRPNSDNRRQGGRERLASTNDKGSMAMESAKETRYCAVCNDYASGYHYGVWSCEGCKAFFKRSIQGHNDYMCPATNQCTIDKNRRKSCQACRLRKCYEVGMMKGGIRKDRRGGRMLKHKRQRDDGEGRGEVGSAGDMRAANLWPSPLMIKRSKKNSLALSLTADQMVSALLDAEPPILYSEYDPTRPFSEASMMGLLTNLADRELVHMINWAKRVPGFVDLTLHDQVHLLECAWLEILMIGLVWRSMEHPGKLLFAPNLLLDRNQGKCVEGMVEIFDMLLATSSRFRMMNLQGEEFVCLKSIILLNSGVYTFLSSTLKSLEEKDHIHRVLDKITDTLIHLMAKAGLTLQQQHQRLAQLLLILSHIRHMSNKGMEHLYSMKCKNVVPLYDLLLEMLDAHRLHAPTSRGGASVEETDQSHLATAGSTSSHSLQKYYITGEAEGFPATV
In short: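 Luminescent ERE-luciferase reporter, VM7Luc4E2 cells (endogenous ER-alpha); 10.0nM ICI-182,780 final; 15-point compound titration; 22hr at 37C; ONE-Glo, 30min RT.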
% is scaled to controls: 0 for no effect and ±100 for the full control effect.

FC(F)OC(Cl)C(F)(F)F (centres undefined)
inactive: Potency [1] | outcome [2] | Potency [3] | Potency [4] | Potency [5] | Potency [6] | Potency [7] | Potency [8] | Potency [9] | Potency [10] | outcome [11] | outcome [12] | outcome [13] | Potency [14]

CC(C)CNCC(C)C
inactive: Potency [1] | outcome [2] | Potency [3] | Potency [4] | Potency [5] | outcome [15] | Potency [16] | Potency [6] | Potency [7] | Potency [17] | Potency [9] | Potency [10] | outcome [11] | outcome [12] | outcome [18] | outcome [13] | Potency [14]

CC(=O)Nc1ccc(S(N)(=O)=O)cc1
inactive: Potency [1] | outcome [2] | Potency [3] | Potency [5] | Potency [19] | outcome [15] | Potency [16] | Potency [6] | Potency [7] | Potency [17] | Potency [8] | Potency [9] | outcome [11] | outcome [12] | outcome [18] | outcome [13] | Potency [14]

CCC(C)S (centres undefined)
inactive: activity change, negative = inhibition [1] 17.6% [at 3.27 µM] | activation [2] 0.578% [at 3.32 µM] | activity change, negative = cytotoxicity [3] -0.314% [at 3.27 µM] | activity change, negative = cytotoxicity [4] 4.81% [at 3.32 µM] | activity change, negative = cytotoxicity [5] 6.44% [at 3.27 µM] | activity change, negative = inhibition [16] -0.487% [at 3.27 µM] | activity change, negative = cytotoxicity [6] 1.97% [at 3.27 µM] | activation [7] -0.0244% [at 3.27 µM] | activity change, negative = inhibition [17] 8.27% [at 3.27 µM] | activity change, negative = cytotoxicity [8] -5.62% [at 3.27 µM] | activity change, negative = cytotoxicity [9] 1.88% [at 3.27 µM] | viability change, negative = cytotoxic [10] -5.42% [at 2.72 µM] | activity change, negative = cytotoxicity [11] 8.43% [at 2.72 µM] | activation [12] -0.527% [at 2.72 µM] | activity, negative = inhibition [18] -1.08% [at 1.81 µM] | activation [13] 0.209% [at 2.04 µM] | activity change, negative = cytotoxicity [14] 2.43% [at 3.27 µM]

O=C(O)COc1nn(Cc2ccccc2)c2ccccc12
inactive: Potency [1] | outcome [2] | Potency [3] | Potency [4] | Potency [5] | Potency [19] | outcome [15] | Potency [16] | Potency [6] | Potency [7] | Potency [17] | Potency [8] | Potency [9] | Potency [10] | outcome [11] | outcome [18] | outcome [13] | Potency [14]

CCCN(CCC)CCc1cccc2c1CC(=O)N2
inactive: Potency [1] | outcome [2] | Potency [3] | Potency [4] | Potency [5] | Potency [16] | Potency [6] | Potency [7] | Potency [17] | Potency [8] | Potency [9] | Potency [10] | outcome [18] | outcome [13] | Potency [14]

COC(=O)[C@@H](N)Cc1ccc(O)c(O)c1
inactive: Potency [1] | outcome [2] | Potency [3] | Potency [4] | Potency [5] | outcome [15] | Potency [16] | Potency [6] | Potency [7] | Potency [17] | Potency [9] | Potency [10] | outcome [11] | outcome [12] | outcome [13] | Potency [14]

CC/C=C\CC/C=C/C(OCC)OCC
inactive: outcome [2] | Potency [3] | Potency [4] | Potency [5] | outcome [15] | Potency [16] | Potency [6] | Potency [7] | Potency [17] | Potency [8] | Potency [9] | outcome [11] | outcome [12] | Potency [14]
active: Potency [1] 27.3 µM

From PubChem BioAssay (Tox21)
